According to PMC4336329 (PLoS ONE, 2015):
About 14,000 (4.5%) of roughly 310,000 compounds showed an effect of 50% or more. The effect is printed as a negative number. This is one part of a sample in which strong results are shown more often than they occur.

These compounds were tested against human ether-à-go-go-related gene (hERG) potassium channel (human, UniProt Q12809) (assay: primary screen, population patch clamp on CHO cells stably expressing hERG; higher = less effect of the substance).
Sequence of human ether-à-go-go-related gene (hERG) potassium channel (Q12809 whole entry, looked up): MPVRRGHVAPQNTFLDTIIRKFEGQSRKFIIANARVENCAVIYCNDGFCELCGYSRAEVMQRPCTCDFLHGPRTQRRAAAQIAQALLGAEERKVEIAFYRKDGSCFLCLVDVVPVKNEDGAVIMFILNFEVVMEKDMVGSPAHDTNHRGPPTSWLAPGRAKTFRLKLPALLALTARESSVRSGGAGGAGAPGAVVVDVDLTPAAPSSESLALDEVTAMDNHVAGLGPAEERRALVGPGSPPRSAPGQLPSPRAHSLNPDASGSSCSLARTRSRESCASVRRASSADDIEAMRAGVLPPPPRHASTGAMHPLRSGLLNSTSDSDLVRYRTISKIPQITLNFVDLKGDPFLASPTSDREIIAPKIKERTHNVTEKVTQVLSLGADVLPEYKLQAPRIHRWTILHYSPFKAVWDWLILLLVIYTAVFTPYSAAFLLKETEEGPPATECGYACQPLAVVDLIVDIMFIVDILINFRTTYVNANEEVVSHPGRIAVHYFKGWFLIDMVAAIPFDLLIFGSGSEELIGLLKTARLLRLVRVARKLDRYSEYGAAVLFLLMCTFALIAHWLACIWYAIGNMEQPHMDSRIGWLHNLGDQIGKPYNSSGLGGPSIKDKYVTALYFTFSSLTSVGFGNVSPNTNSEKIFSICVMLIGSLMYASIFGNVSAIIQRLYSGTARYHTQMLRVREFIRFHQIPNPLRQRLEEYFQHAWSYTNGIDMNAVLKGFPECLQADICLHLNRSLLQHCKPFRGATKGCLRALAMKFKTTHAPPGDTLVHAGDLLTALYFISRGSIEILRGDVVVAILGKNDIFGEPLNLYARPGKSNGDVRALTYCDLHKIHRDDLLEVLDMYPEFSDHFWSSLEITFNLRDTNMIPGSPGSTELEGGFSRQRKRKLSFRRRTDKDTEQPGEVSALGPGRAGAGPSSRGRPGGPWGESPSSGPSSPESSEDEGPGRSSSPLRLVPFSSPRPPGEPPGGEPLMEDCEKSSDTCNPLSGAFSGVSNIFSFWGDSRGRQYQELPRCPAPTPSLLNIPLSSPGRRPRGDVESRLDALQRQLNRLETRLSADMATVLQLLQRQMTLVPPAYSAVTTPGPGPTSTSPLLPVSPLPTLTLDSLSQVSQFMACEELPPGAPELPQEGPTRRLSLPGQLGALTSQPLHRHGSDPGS
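Further: peak tail current of the secondary pulse compared with the same well before compound.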

Compound	hERG current change (%, negative = inhibition) at 10uM [%]
c1ccc(-c2ccc(-c3[nH]ncc3CN3CCC(N4CCSCC4)CC3)cc2)cc1	-80.7
O=C(NCCN1CCOCC1)c1ccc(Cl)c(S(=O)(=O)N2CCOCC2)c1	13.1
COc1ccc(CC(=O)NNC(=O)c2ccncc2)cc1	29.1
Cc1ccc(C(=O)OCC(=O)Nc2cccc(S(=O)(=O)N3CCCCC3)c2)o1	6.02
COc1ccc(-c2cc(-c3n[nH]c(=S)n3-c3ccccc3Cl)[nH]n2)cc1	13.5
O=C(c1ccccc1)c1cc([N+](=O)[O-])ccc1N1CCOCC1	-30.7
CCOC(=O)C(CCCOc1ccc(C)cc1)C(=O)OCC	-8.52
COC(=O)COc1ccc(-c2nccc(-c3ccccn3)n2)cc1	13.3
CCC(C)(C)NC(=O)c1ccc(Sc2nncn2C)c([N+](=O)[O-])c1	3.37
O=C(CN1CCN(C(c2ccccc2)c2ccccc2)CC1)NC(=O)NCc1ccco1	-5.1
O=C(Nc1cc(S(=O)(=O)N2CCCCC2)ccc1Oc1ccccc1)C1=COCCO1	-10.6
N#CCSc1nnc(COc2cccc3ccccc23)n1-c1cccc(Cl)c1	8.77
O=C(NCc1ccco1)/C(=C/c1ccccc1)NC(=O)c1ccco1	4.72
COc1ccc(OC)c2sc(N3CCN(C(=O)c4ccc([N+](=O)[O-])s4)CC3)nc12	-41.9
CCc1cc(=O)oc2c3c(cc(OCC(=O)NCCCOC)c12)OC(C)(C)CC3	8.45
Cn1nnc2cc(C(=O)Nc3ccc(Cl)cc3)ccc21	-3.78
CCCCN(CC)Cc1c(C)[nH]c2c(ccc3ccccc32)c1=O	-74.3
Br.CN1CCc2cc(O)c(O)cc2C(c2ccccc2)C1 (stereo not drawn)	-13.6
COc1cccc(CNC(=O)CCC2CCCN(C(=O)c3cc4ccccc4o3)C2)c1 (stereo not drawn)	-47.7
Cc1ccc(C(=O)C2CN3CCC2CC3)cc1.Cl (stereo not drawn)	-37.4
COC(=O)COc1ccc2c(-c3ccc(OC)cc3)cc(=O)oc2c1	-39.2

Compound	hERG current change (%, negative = inhibition) at 10uM [%]
O=C(CCN1C(=O)C2C3C=CC(C3)C2C1=O)Nc1ccccc1 (stereo not drawn)	21.1
CC1CCCN(S(=O)(=O)c2cc3c4c(c2)CCN4C(=O)CC3)C1 (stereo not drawn)	-6.07
COc1ccc(C(=O)N2CCC(C(=O)c3ccc(F)cc3)CC2)cc1	-70.2
CN1CCN(c2oc(-c3ccccc3F)nc2S(=O)(=O)c2ccc(Cl)cc2)CC1	-57.6
Br.CCn1c(=N)n(Cc2ccccc2F)c2ccccc21	-37.5
Fc1ccc(/C=C/c2nnc(-c3cccs3)o2)cc1	16.7
c1coc(Cn2c(-c3ccco3)nc3ccccc32)c1	-10
O=C(N/C(=C\c1ccc(Br)cc1)C(=O)N1CCOCC1)c1ccc(Br)o1	-67.1
O=C(O)c1cc(-c2ccc3c(c2)OCO3)nc2ccc(Br)cc12	9.07
O=C(NCCCc1ccccc1)c1cc(COc2c(F)cccc2F)on1	-6.23
CCOc1ccc(S(=O)(=O)N(CC(=O)NCc2cccnc2)c2ccc(C)cc2)cc1	-66.9
Cc1ccc(S(=O)(=O)N(Cc2cccc(C(F)(F)F)c2)C(=O)N2CCN(C)CC2)cc1	10.3
C=CCn1c(=O)/c(=C/c2ccc(O)cc2)s/c1=C(/C#N)c1nnc2n1CCCCC2	-16.6
Cc1ccc(S(=O)(=O)NCCC(=O)N2CCC(C(N)=O)CC2)cc1C	-6.54
Nc1nnnn1CC(=O)N/N=C/C=C/c1ccccc1	16.1
C=CCNC(=O)CCCOc1cc(C)ccc1C	-9.84
Cc1cc(C)c(S(=O)(=O)N2CCOC2CNC(=O)C(=O)NCCc2ccc(S(N)(=O)=O)cc2)c(C)c1 (stereo not drawn)	-17.8
COc1cccc(OC)c1OCCNCCO	21.5
CCOC(=O)N1CCN(C(=O)C2CCCN(S(=O)(=O)c3ccc(F)cc3)C2)CC1 (stereo not drawn)	-10.1
COCCCNC(=O)Cn1ncc2ccsc2c1=O	13.6
CC1(C)CC(NC(=O)c2cccc(S(=O)(=O)N(Cc3ccccc3)c3ccccc3)c2)CC(C)(C)N1	-45.3

Compound	hERG current change (%, negative = inhibition) at 10uM [%]
C=CCn1cnc2c(oc3ccccc32)c1=O	4.04
Cc1c(NP(=O)(C(C)(C)C)C(C)(C)C)c(=O)n(-c2ccccc2)n1C	26.4
CNC(=O)/C(C#N)=C/c1ccc(-c2ccccc2[N+](=O)[O-])o1	8.72
O=C(CN1CCOCC1)Nc1ncc(Cc2cccc(Cl)c2Cl)s1	-51.4
CCOC(=O)N1CCN(S(=O)(=O)c2ccc(C(=O)N(CCN(C)C)c3nc4ccc(Cl)cc4s3)cc2)CC1.Cl	-28.5
COc1ccc(C(=O)NC(=S)NC(C)c2ccccc2)cc1 (stereo not drawn)	21.8
NC(=O)C1CCCc2c1n(Cc1ccccc1)c1ccccc21 (stereo not drawn)	-14.7
CCOC(=O)c1c(N)c2cc([N+](=O)[O-])cnc2n1C	17.3
COc1cc(C)ccc1OCc1cc(C(=O)NCCN2CCOCC2)no1	2.08
CCN(CC)CC(=O)c1c(N)n(Cc2ccccc2)c(=O)n(C)c1=O	-2.27
COC(=O)C1=C(c2c(C)noc2C)C[C@@H]2CC[C@H]1N2C(=O)N1CCCCC1	17.1
COc1ccc(S(=O)(=O)N2CCN(Cc3ccc(Cl)cc3)CC2)cc1	-10.8
N#Cc1nc(COc2ccccc2Cl)oc1NCc1cccnc1	-51.2
Cc1ccc(C(CNC(=O)c2ccc(Br)o2)N2CCN(C)CC2)cc1 (stereo not drawn)	-60.4
OCC[C@H]1C[C@H](O)[C@@H](O)[C@]2(OCCc3ccccc32)O1	2.59
CN1CCCN(C(=O)c2ccc(Cl)s2)CC1	-93.3
O=C(O)c1nn(CC(=O)N2CCN(c3ccccc3)CC2)c(=O)c2ccccc12	8.36
CCn1cc(C(=O)NC2CCCCC2)c(=O)c2cc(S(=O)(=O)N(C)C)ccc21	2.38
CCOc1ccc(N2CC(C(=O)N3CCCc4ccccc43)CC2=O)cc1 (stereo not drawn)	-62.6
CCc1ccccc1NC(=O)COc1ccc2c(=O)c(Oc3cc(C)ccc3C)coc2c1	10.5
COC(=O)c1ccc(N2CCN(S(=O)(=O)c3ccc(Br)cc3)CC2)c([N+](=O)[O-])c1	10.6

Compound	hERG current change (%, negative = inhibition) at 10uM [%]
Cc1oc(-c2ccc(Cl)cc2)nc1CS(=O)CC(=O)NCCCN1CCN(Cc2ccccc2)CC1 (stereo not drawn)	-62.1
COCc1ccc(CN2CCCC(CCC(=O)NCc3cccc(OC)c3)C2)o1 (stereo not drawn)	-23.5
COCCCNC(=O)c1ccc(NS(C)(=O)=O)cc1	-2.85
FC(F)(F)c1ccc(C2[C@H]3CN(CC4CCCCC4)[C@H](c4ccccc4)C34CC2(c2cccnc2)C4)cc1 (stereo partly drawn)	0.391
Cc1ccc(OC(=O)c2cccc(S(=O)(=O)N3CCN(C)CC3)c2)c(Br)c1	-19.5
CC[n+]1c(/C=C/N(C)c2ccccc2)sc2ccc(Cl)cc21.[O-][Cl+3]([O-])([O-])[O-]	-62.6
COc1ccccc1C(=O)NCCC(=O)NCc1ccccn1	-2.66
CCOC(=O)c1c(C)[nH]c(C)c1S(=O)(=O)N(C)CC(=O)NCc1cccc(C)c1	-13.3
O=C(Nc1ccc2c(c1)OCCO2)C1CCC1	7.7
COc1ccccc1C(=O)Nc1ccnn1C1CCN(Cc2ccc3nonc3c2)CC1	-72.1
COc1ccccc1C(=O)n1nc(-c2ccccc2)nc1N	0.335
Cc1cc(C)cc(NC(=O)C2C3C=CC4(O3)C2C(=O)N(CCCN2CCCCC2)C4C(=O)NC2CCCCC2)c1 (stereo not drawn)	20.7
CC(C)(C)n1ncc2c(=O)n(CC(=O)c3ccccc3)cnc21	-10.4
N#Cc1ccccc1CSc1nc2ncc(Br)cc2[nH]1	5.22
COC(=O)COc1ccc(C(C2C(=O)CC(C)(C)CC2=O)C2C(=O)CC(C)(C)CC2=O)cc1	15.8
Cc1nc2cc(C(=O)OCC(=O)Nc3cccc(Cl)c3)ccc2n1-c1ccccc1	-13.6
O=c1c2ccccc2nnn1Cc1ccccc1	35.3
Cn1ccnc1SCC(=O)n1c2c(c3ccccc31)CCCC2	-4.61
Cc1sc2nc(CSc3ccccc3)nc(NCCN(C)C)c2c1C	-72.2
COc1ccc(N2CCN(C(=O)C(=O)c3c(C)n(C)c4ccccc34)CC2)cc1	10.4
O=C(NC1CC1)C1=C[C@@H](c2ccccc2)C[C@@H](OCc2ccc(CO)cc2)O1	-38.3
